Source: PubChem BioAssay
GAA850 FXN act: frataxin GAA850 promoter activation; HEK293 lucGAA850 FXN promoter luciferase reporter, 24 h; percent of 10 µM SAHA response; 360,000 compounds, 0.56% hits; activation, % at 6 µM;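 active = activation above the average of all compounds screened plus 3 SD, cutoff fixed separately per campaign, cut at about 7.5% in these data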;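 also: 0% = DMSO wells and 100% = 10 µM SAHA wells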
HSF1 inh: HSF1 inhibition; activity change, negative = inhibition, % at 7.5 µM (by protocol); NIH3T3-HGL HSE-luciferase, MG132-induced, luminescence 8 h; active compounds read low; 300,000 compounds, 0.77% hits;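 active = more than half of replicate wells show activity change below -50%, luminescence cut by over half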;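 also: luciferase reports HSF-1 transcriptional activity via heat shock element; 0% = median of DMSO wells and -100% = zero luminescence signal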
AHR act: activates the human aryl hydrocarbon receptor. AHR-responsive luciferase reporter cells, luminescence. AID 2796. 320,000 compounds, 2.5% hits. activation, % at 5 µM; in the data active = activation above about 47%;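 also: 0% = vehicle wells and 100% = reference agonist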
HSF-1 act: increases HSF-1 driven luciferase reporter signal; NIH3T3-HGL HSF-1 luciferase reporter, MG132, 8 h; 100% = twice DMSO control signal; activation, % at 9 µM; 300,000 compounds, 1.7% hits; AID 504408;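 active = mean replicate activation of at least 50% with a set share of replicates each reaching 50%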;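 also: 0% = median of the neutral control wells and 100% = twice that signal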
Active calls of the source: *; / = no result given. An excerpt weighted towards active compounds, which were near 4.6% of everything screened.

SMILES | GAA850 FXN act | HSF1 inh | AHR act | HSF-1 act
COc1ccc(OC)c(Nc2nc(NCCCN(C)C)nc(N)c2[N+](=O)[O-])c1 | 1 | -9 | 38 | 13
N=c1c2c3c(sc2ncn1Nc1ccccc1)CCC3 | 0 | -8 | 68* | -2
Cc1nn(-c2ccccc2)c(C)c1/C=N/NC(=O)CSc1nnc(SCc2ccccc2Cl)s1 | 3 | 41 | 11 | 68*
O=C(Nc1nnc(S(=O)(=O)N2CCCCCC2)s1)c1ccccc1Cl | -1 | -70* | 1 | -78
COc1cc(O)oc1C=Nc1ccc(C(=O)O)cc1 | 3 | -62* | 18 | -64
O=C(N/N=C/c1ccccn1)c1ccccc1 | 4 | -5 | 10 | 23
CC(=O)c1c(C)[nH]c(C(=O)OCc2cc(-c3ccco3)on2)c1C | 1 | / | 0 | /
S=c1nc(-c2ccccc2)[nH]c2ccccc12 | 2 | 8 | 57* | 6
CCOC(=O)c1c(C)[nH]c(C(=O)COC(=O)C2=NNC(=O)CC2)c1C | 3 | -78* | 2 | -83
Cc1oc(C(=O)O)cc1COc1ccc2c3c(c(=O)oc2c1C)CCC3 | 6 | -60* | 0 | -69
Cn1c(/C=C/c2ccc(Br)cc2)nc2ccccc2c1=O | 3 | 37 | 4 | 61*
Cc1ccccc1-c1nc(-c2ccc(NC(=O)c3cccs3)cc2)no1 | 2 | 16 | 57* | 26
C[C@@H]1CN([C@H](C)CO)C(=O)c2c(c3ccccc3n2C)-c2ccccc2CO[C@H]1CN(C)Cc1ccc(-c2ccccc2)cc1 | 0 | / | / | /
O=C1NC(c2ccc(Br)cc2)Nc2sc3c(c21)CCC3 (configuration not stated) | -1 | 5 | 77* | -5
CCN1CCN(Cc2ccc(NC(=O)c3cc(NC(=O)c4cncc(-c5cccs5)c4)cc(OC)c3)cc2C(F)(F)F)CC1 | -3 | -10 | 5 | -9
O=C(Nc1nc2c(s1)CCCC2)c1cccs1 | -2 | / | 59* | /
CCOC(=O)C1=C(C#N)C(C(=O)OCC)c2ncccc21 (configuration not stated) | 2 | / | / | /
Cn1c(=O)c(C(=O)CN2CCCCC2)c(N)n(Cc2ccccc2)c1=O | 2 | -3 | 0 | -6
Cc1cc(C(=O)N/N=C\c2cc(C(C)(C)C)ccc2O)n[nH]1 | -2 | -3 | 53* | 2
Cc1ccc(OCC(=O)O/N=C(\N)c2ccccn2)cc1 | 4 | 28 | 2 | 57*
CC(=O)Nc1ccc(S(=O)(=O)Nc2nc3ccccc3nc2Nc2ccc3ccccc3c2)cc1 | 0 | 54 | 39 | 106*
CCOC(=O)c1ccc(N/C=C/C(=O)c2ccc(OC)c(OC)c2)cc1 | -1 | -35 | 1 | -43
Cc1sc(NC(=S)NC(=O)C2CCCCC2)c(C(N)=O)c1C | -1 | -3 | 56* | 6
COCCn1c(Sc2ccc(C)cc2)nc2c1c(=O)[nH]c(=O)n2C | 1 | 0 | 8 | 6
COc1ccc(C(=O)Nc2ccc3c(c2)nc(CN2CCN(C(C)=O)CC2)n3C)cc1 | 1 | 5 | 1 | 10
SMILES | GAA850 FXN act | HSF1 inh | AHR act | HSF-1 act
CCCOc1ccc(N2CC(C(=O)Nc3ccccc3OC)CC2=O)cc1 (configuration not stated) | 0 | -1 | -1 | -10
Clc1ccccc1C1Nc2cccc3cccc(c23)N1 | 2 | -6 | 7 | 0
Cc1ccc(C(=O)N/C(=C\c2ccc(-c3ccccc3[N+](=O)[O-])o2)C(=O)NCCCN(C)C)cc1 | 0 | 3 | 30 | 31
CCn1cc(Br)c(C(=O)Nc2ccccc2C(=O)OC)n1 | 4 | -3 | 23 | -11
COc1ccc(OC)c(-n2c(=O)c3ccccc3c3ccccc3c2=O)c1 | 3 | 22 | 1 | 59*
CCc1cc2c(-c3ccccc3)cc(=O)oc2cc1OC(C)C(=O)NCC1CCC(C(=O)O)CC1 (configuration not stated) | 0 | -1 | -1 | 13
CC(=O)NC1C(Oc2ccccc2C)OC2COC(c3ccco3)OC2C1O (configuration not stated) | -1 | 6 | -1 | -8
COCCN1Cc2cccc(C(=O)Nc3ccc4c(c3)OCCO4)c2C1=O | -6 | -52* | 12 | -56
COC(=O)c1ccc(COC(=O)c2cccn2C)o1 | 4 | 1 | 0 | 17
COc1c(/C=N/Nc2nc(N3CCCCC3)nc(N3CCCCC3)n2)cccc1[N+](=O)[O-] | 4 | -15 | 1 | -15
O=C(CSc1ncccn1)n1c2c(c3ccccc31)CCCC2 | 3 | 13 | 70* | 32
Clc1ccc(C=NN2CCCCCC2)cc1Cl | 3 | / | / | /
CCn1c(SCC(=O)Nc2nccs2)nnc1-c1ccc(S(=O)(=O)N2CCCCC2)cc1 | -2 | 4 | 2 | 5
O=C(OC1CCOC1=O)c1cc(Cl)ccc1[N+](=O)[O-] (configuration not stated) | 1 | 19 | 2 | 58*
O=C(NC(=S)Nc1nc(-c2ccccc2)cs1)c1cccs1 | 1 | -9 | 68* | -3
COc1ccc(S(=O)(=O)N(CCc2ccccc2)CC(=O)N/N=C/c2ccc3c(c2)OCO3)cc1 | 0 | 0 | 1 | -3
Cc1cnc(C(=O)OCC(=O)Nc2cc(-c3cc(C)c(C)cc3C)nn2-c2ccccc2)cn1 | 1 | -5 | 60* | -3
COc1ccc(OC)c(S(=O)(=O)n2nc(-c3ccccc3)cc2N)c1 | -2 | 15 | 16 | 15
O=C(Nc1cccc(C(=O)N2CCCCC2)c1)c1ccccc1 | -3 | / | / | /
Cc1cccc(Nc2nc3ccccc3n3nnnc23)c1 | 3 | -10 | 30 | 2
Cc1nc(C)c(-c2csc(Nc3ncccc3C)n2)s1 | 6 | 34 | 6 | 61*
CN(C)c1ccc(C(=S)Nc2ccccc2)cc1 | -9 | -82* | 18 | -85
CN(C)c1nc(-c2cn(CCC#N)c3ccccc23)cs1 | 2 | -15 | 62* | -6
O=c1c(-c2nc3ccccc3s2)cccn1Cc1ccc(Cl)c(Cl)c1 | 0 | 13 | 2 | 52*
O=C(NN=C1CCCC1)c1ccccc1OCCOc1ccccc1 | 4 | -5 | 31 | 5
SMILES | GAA850 FXN act | HSF1 inh | AHR act | HSF-1 act
CC(=O)Nc1ccc(NC(=O)c2ccccc2Sc2ccc([N+](=O)[O-])cc2Cl)cc1 | 0 | 33 | 0 | 76*
CCOC(=O)c1c(N2C(=O)C3C4C=CC(O4)C3C2=O)sc2c1CCCC2 (configuration not stated) | -7 | 68 | 2 | 104*
O=C1NCC2=C1C(c1ccccc1)Nc1ccccc1N2 (configuration not stated) | 3 | 17 | 15 | 15
CCN(CC)C(=O)COc1ccc(C=O)cc1OC | 1 | 38 | 1 | 75*
CCCCN(CCCNC(=O)C1CCN(S(=O)(=O)CC)CC1)c1ccccc1 | 1 | 35 | -1 | 64*
Cc1ccccc1OCCCC(=O)Nc1ccccc1C(F)(F)F | 0 | 38 | 6 | 91*
NNC(=O)c1cccc(COc2cccc(Br)c2)c1 | 4 | 10 | 51* | 3
Clc1ccccc1-c1nc(N/N=C/c2cccnc2)c2ccccc2n1 | 0 | -4 | 67* | 4
O=C(NC(=S)N1CCN(c2ccc(Cl)cc2[N+](=O)[O-])CC1)c1ccco1 | 2 | -12 | 0 | 9
